For seven compounds, Potency, outcome and activity change, positive = activation results are on record in PubChem BioAssay (Tox21).

Structures are written as SMILES. Where “and” joins values, the source holds several entries; their conditions need not be identical. Identical values can stand only once. Unmarked numbers belong to inactive results. Records with an inconclusive call do not appear. Calls of active or inactive are those of the source. Unless noted, calls follow the shape of the dose curve; as a rule, active = well fitted curve in the direction sought with a large enough effect in the repeat runs; inconclusive = weak or mixed curves; inactive = no such curve, though single readings can be large; an effect the other way counts as inactive or inconclusive.

Assay [1] can be described thus: qHTS assay to identify small molecule antagonists of the estrogen related receptor (ERR) signaling pathway from Tox21 library - cell viability counter screen (AID 1224834). Also: nearly all actives have a fitted effect of over 30% in size. Also: potency is read from the fitted curve at half-maximal effect. The essentials: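 ERR reporter cells were plated 6 h before compound addition, then exposed to test compounds in DMSO for 17.5 h at 37 C. Viability was read as CellTiter-Fluor fluorescence after a 30-minute incubation at 37 C.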
On the technique in general: qHTS replaces the single test concentration by a dilution series.

Assay [2] concerns the target Luciferin 4-monooxygenase (Photinus pyralis) (UniProt P08659). Description: qHTS assay to identify small molecule inhibitors of firefly luciferase (AID 1224835). Also: nearly all actives have a fitted effect of over 25% in size. Also: potency is read from the fitted curve at half-maximal effect. The essentials: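 Biochemical qHTS: compounds run as interplate titrations against purified firefly enzyme, with D-luciferin and ATP each at its KM concentration. Light output recorded by CCD imaging.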
The nature of assay [3]: qHTS assay to identify small molecule agonists of the constitutive androstane receptor (CAR) signaling pathway - cell viability counter screen (AID 1224836). Also: nearly all actives have a fitted effect of over 45% in size. Also: potency is read from the fitted curve at half-maximal effect. The essentials:
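Using CellTiter-Fluor, viability of HepG2 cells harbouring hCAR and CYP2B6-2.2kb was measured following 23 h incubation with a 15-concentration compound series plus PK11195 (0.75 uM final).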

Assay [4] is described as follows: qHTS assay to identify small molecule antagonists of the constitutive androstane receptor (CAR) signaling pathway - cell viability counter screen (AID 1224837). Also: nearly all actives have a fitted effect of over 45% in size. Also: potency is read from the fitted curve at half-maximal effect. The gist of the method: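 HepG2 cells stably expressing hCAR and a CYP2B6-2.2kb reporter were plated and pre-incubated 4 hr at 37 C/5% CO2, then given compounds at 15 concentrations plus 50 nM CITCO (final). After 23 hr, viability was read by CellTiter-Fluor fluorescence.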

Assay [5] concerns the target Nuclear receptor subfamily 1 group I member 3 (Homo sapiens) (UniProt Q14994). Description: qHTS assay to identify small molecule antagonists of the constitutive androstane receptor (CAR) signaling pathway (AID 1224838). Also: nearly all actives have a fitted effect of over 40% in size. Also: potency is read from the fitted curve at half-maximal effect. The essentials: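 HepG2 cells stably co-transfected with hCAR and a CYP2B6-2.2kb luciferase reporter were seeded 4 h before compound addition at 15 concentrations. Cells were stimulated with 50 nM CITCO (final) for 24 h at 37 C; luciferase luminescence was then read.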

The target is the same in assay [6]. Kind of assay: qHTS assay to identify small molecule agonists of the constitutive androstane receptor (CAR) signaling pathway (AID 1224839). Also: nearly all actives have a fitted effect of over 15% in size. Also: potency is read from the fitted curve at half-maximal effect. The essentials:
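Double-stable HepG2 cells (hCAR, CYP2B6-2.2kb) seeded 4 h before compound addition. Exposure 24 h with 0.75 uM PK11195 final. Luciferase detected by ONE-Glo.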

Assay [7] is described as follows: qHTS assay to identify small molecule antagonists of the estrogen related receptor signaling pathway with the pleiotropic PPARgamma coactivator (PGC) from Tox21 10K library - cell viability counter screen (AID 1224840; active = well fitted cell-killing curve with a large enough effect in the repeat runs, not every such curve was filed as active; also: nearly all actives have a fitted effect of over 40% in size). The essentials: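 PGC/ERR cells were seeded at 2,000 cells/well and left 6 hours at 37 C/5% CO2 before pin-tool addition of compounds in DMSO. After 17.5 hours at 37 C, CellTiter-Fluor was added and fluorescence read 30 minutes later.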

Assay [8] addresses Thyrotropin receptor (Homo sapiens) (UniProt P16473). Description: qHTS assay to identify small molecule agonists of the thyroid stimulating hormone receptor (TSHR) signaling pathway (AID 1224843; calls by dose curve; also: nearly all actives have a fitted effect of over 45% in size; also: potency is read from the fitted curve at half-maximal effect). The gist of the method:
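TSHR-HEK293 cells in agonist mode, 30 min room-temperature step, then cAMP measured by competitive HTRF (cAMP-d2 with anti-cAMP cryptate) after 1 h at room temperature. Tested at 15 concentrations in triplicate.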

The nature of assay [9]: qHTS assay to identify small molecule agonists of the hypoxia (HIF-1) signaling pathway - cell viability counter screen (AID 1224844; calls by dose curve; also: nearly all actives have a fitted effect of over 50% in size). The essentials: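 HRE-bla ME-180 cells in medium with 0.5% dialyzed FBS were preincubated 5 hrs at 37C, exposed to compounds for 17 hrs, then viability was read as CellTiter-Glo luminescence after 30 min at room temperature, in the reporter wells.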

A short description of assay [10]: qHTS assay to identify small molecule agonists of H2AX (AID 1224845; active = well fitted activation curve with a large enough effect in the signal ratio in the repeat runs, not every such curve was filed as active; the % refers to the signal ratio). The gist of the method: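 Wild-type CHO-K1 cells, plated overnight, exposed 3hr at 37C to 15 concentrations (0.76% DMSO final). Lysed, then HTRF anti-pH2AX (S139) cryptate and anti-H2AX-d2 antibodies, 24 hr room temperature; 665/620 nm emission read.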
The nature of assay [11]: qHTS assay to identify small molecule agonists of the hypoxia (HIF-1) signaling pathway (AID 1224846; active = well fitted activation curve with a large enough effect in the signal ratio in the repeat runs, not every such curve was filed as active; the % refers to the signal ratio). The gist of the method:
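HRE-bla ME-180 cells (beta-lactamase reporter under hypoxia response element) were plated at 2,000 cells/well in medium with 0.5% dialyzed FBS, rested 5 hrs, then given compounds in DMSO for 17 hrs at 37C, 5% CO2. Reporter induction was read with CCF4-AM FRET substrate.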

The nature of assay [12]: qHTS assay to identify small molecule agonists of H2AX - cell viability counter screen (AID 1224847; calls by dose curve; also: nearly all actives have a fitted effect of over 30% in size; also: potency is read from the fitted curve at half-maximal effect). The gist of the method: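 Quantitative HTS viability measurement: CHO-K1 wild-type cells in serum (10% FBS) medium, short 3 hr drug exposure at 37C with 0.76% DMSO, CellTiter-Glo luminescent detection.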
Assay [13] can be described thus: qHTS RealTime-Glo MT Cell Viability Assay in HepG2 cells - 24 hour (AID 1224867). Also: nearly all actives have a fitted effect of over 50% in size. Also: potency is read from the fitted curve at half-maximal effect. The essentials: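 Compound treatment began 5 h after plating HepG2 cells (600/well) with NanoLuc luciferase and prosubstrate. Plates stayed at 37 C for 40 h; luminescence was captured at six time points, 0 h through 40 h.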
The nature of assay [14]: qHTS RealTime-Glo MT Cell Viability Assay in HEK293 cells - 32 hour (AID 1224868). Also: nearly all actives have a fitted effect of over 50% in size. Also: potency is read from the fitted curve at half-maximal effect. The essentials:
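Quantitative high-throughput screen of the Tox21 10K library in HEK293: cells and RealTime-Glo reagents plated together, compound added at 5 h, luminescence monitored through 40 h at 37 C.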

Assay [15] in a line: A CellTox Green Cytotoxicity Assay to monitor cytotoxicity in HEK293 cells - 0 hour (AID 1224869). Also: nearly all actives have a fitted effect of over 50% in size. The essentials: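 HEK293 cells premixed with CellTox Green dye were seeded at 600 cells/well and left 5 h at 37 C/5% CO2 before pin transfer of 23 nL compound in DMSO. Fluorescence from dye bound to dead-cell DNA was read during 40 h treatment.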
The nature of assay [16]: qHTS assay to identify small molecule antagonists of the estrogen related receptor signaling pathway with the pleiotropic PPARgamma coactivator (PGC) from Tox21 10K library (AID 1224841; call rule not given here; also: potency is read from the fitted curve at half-maximal effect). The essentials: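 PGC/ERR reporter cells were seeded at 2,000 cells/well and held 6 hours at 37 C/5% CO2 before pin-tool addition of compounds in DMSO. After 18 hours at 37 C, One-Glo was added and luminescence read after 30 minutes at room temperature.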

A short description of assay [17]: qHTS assay to identify small molecule agonists of the estrogen related receptor signaling pathway with the pleiotropic PPARgamma coactivator (PGC) from Tox21 10K library (AID 1224842). Also: nearly all actives have a fitted effect of over 15% in size. The gist of the method:
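PGC/ERR reporter cell line, 2,000 cells per well, incubated 6 h at 37 C before 23 nL compound in DMSO was added. After 18 h at 37 C, One-Glo luminescence read following 30 min at room temperature.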

Assay [18] is described as follows: qHTS assay to identify small molecule antagonists of the estrogen related receptor (ERR) signaling pathway from Tox21 library (AID 1224848). Also: nearly all actives have a fitted effect of over 50% in size. Also: potency is read from the fitted curve at half-maximal effect. The essentials:
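ERR reporter cell line (from NTP) seeded 2,000 cells/well, rested 6 h at 37 C/5% CO2, then pin-dosed with compounds in DMSO. After 18 h at 37 C, ONE-Glo added; luminescence read after 30 min at room temperature.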

Assay [19] can be described thus: qHTS assay to identify small molecule agonists of the estrogen related receptor (ERR) signaling pathway from Tox21 library (AID 1224849; calls by dose curve; also: nearly all actives have a fitted effect of over 15% in size). As to conditions: ERR reporter cell line, ONE-Glo luciferase, 18 h. The essentials: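 ERR reporter cell line (NTP) seeded, rested 6 h at 37 C/5% CO2, then pinned with Tox21 compounds in DMSO. After 18 h at 37 C, ONE-Glo luciferase luminescence was read following 30 min at room temperature.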

A short description of assay [20]: qHTS assay to identify small molecule agonists of the estrogen related receptor signaling pathway with the pleiotropic PPARgamma coactivator (PGC) (AID 1224823). The gist of the method: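 PGC/ERR reporter cells seeded 6 h, then exposed to compounds (23 nL in DMSO) for 18 h at 37 C. One-Glo luciferase luminescence read after 30 min at room temperature.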
% is scaled to controls: 0 for no effect and ±100 for the full control effect.

Chain of Nuclear receptor subfamily 1 group I member 3 (Homo sapiens) (Q14994 whole entry, looked up): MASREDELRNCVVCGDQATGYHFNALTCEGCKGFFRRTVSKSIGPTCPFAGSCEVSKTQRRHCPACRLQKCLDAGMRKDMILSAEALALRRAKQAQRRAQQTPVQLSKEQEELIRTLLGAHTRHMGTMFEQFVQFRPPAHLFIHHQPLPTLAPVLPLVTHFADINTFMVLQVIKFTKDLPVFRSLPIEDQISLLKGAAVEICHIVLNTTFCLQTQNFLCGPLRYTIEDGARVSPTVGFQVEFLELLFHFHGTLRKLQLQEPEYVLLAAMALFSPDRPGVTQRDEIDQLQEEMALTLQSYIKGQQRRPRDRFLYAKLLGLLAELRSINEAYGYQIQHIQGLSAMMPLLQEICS
Chain of Luciferin 4-monooxygenase (Photinus pyralis) (P08659 whole entry, looked up): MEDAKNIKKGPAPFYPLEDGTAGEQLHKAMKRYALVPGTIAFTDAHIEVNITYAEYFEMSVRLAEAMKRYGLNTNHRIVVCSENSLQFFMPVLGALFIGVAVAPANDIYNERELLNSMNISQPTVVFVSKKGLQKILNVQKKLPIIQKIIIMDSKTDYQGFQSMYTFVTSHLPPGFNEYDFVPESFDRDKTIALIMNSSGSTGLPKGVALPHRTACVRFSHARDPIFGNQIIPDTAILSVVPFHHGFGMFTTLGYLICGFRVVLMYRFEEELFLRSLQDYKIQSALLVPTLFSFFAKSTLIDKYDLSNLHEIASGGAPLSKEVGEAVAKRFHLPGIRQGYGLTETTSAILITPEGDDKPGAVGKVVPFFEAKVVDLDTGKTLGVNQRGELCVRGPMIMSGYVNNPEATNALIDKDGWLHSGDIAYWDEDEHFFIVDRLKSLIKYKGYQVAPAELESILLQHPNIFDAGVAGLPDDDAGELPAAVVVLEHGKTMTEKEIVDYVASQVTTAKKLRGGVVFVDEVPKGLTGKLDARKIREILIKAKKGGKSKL
Chain of Thyrotropin receptor (Homo sapiens) (P16473 whole entry, looked up): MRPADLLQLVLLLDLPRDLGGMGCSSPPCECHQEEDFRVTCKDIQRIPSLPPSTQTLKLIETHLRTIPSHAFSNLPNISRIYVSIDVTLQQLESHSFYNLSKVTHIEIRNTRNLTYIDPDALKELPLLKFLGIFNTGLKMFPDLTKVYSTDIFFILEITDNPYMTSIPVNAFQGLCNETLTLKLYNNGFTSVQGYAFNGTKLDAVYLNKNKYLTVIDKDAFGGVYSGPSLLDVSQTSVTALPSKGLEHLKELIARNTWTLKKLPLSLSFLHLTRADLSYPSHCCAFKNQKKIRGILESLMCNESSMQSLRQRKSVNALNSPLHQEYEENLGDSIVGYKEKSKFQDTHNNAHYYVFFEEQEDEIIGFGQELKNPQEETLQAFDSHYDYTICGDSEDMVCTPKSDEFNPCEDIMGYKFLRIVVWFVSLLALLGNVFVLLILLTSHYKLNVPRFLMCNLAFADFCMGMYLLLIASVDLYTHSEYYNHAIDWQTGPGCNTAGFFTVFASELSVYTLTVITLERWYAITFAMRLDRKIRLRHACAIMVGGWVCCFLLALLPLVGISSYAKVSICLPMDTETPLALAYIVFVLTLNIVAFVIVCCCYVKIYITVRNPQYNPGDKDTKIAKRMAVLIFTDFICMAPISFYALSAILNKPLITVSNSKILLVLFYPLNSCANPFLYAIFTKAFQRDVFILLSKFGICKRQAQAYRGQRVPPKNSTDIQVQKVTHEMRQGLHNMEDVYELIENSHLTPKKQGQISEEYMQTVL

On to `CCCCCCOC(=O)c1ccccc1C(=O)OCCCCCC`, for which the Potency result in assay [1], in assay [2], in assay [3], in assay [4], in assay [5] and in assay [7] was “inactive” each time. For the same compound, the Potency entry in assay [8], in [9], in assay [10], in [12], in [13] and in [14] was “inactive” in each case. In addition, the Potency entry in assay [15] was “inactive”. Besides, the Potency in assay [6] was 27.9 µM (active) and 30.6 µM (active). Besides, the compound was classed as inactive in [11].

For the compound `Cc1cc(Cl)ccc1OCCCC(=O)O`, the Potency result in assay [1], in assay [3], in assay [4], in [5], in assay [6] and in [7] was “inactive” throughout. For the same compound, the Potency entry in assay [8], in [9], in assay [10], in assay [12], in assay [13] and in [14] was “inactive” each time. For the same compound, the Potency result in assay [15] is “inactive”. For the same compound, in [2], the Potency is 73.8 µM (active). For the same compound, the compound was classed as inactive in assay [11].

For the compound `CC(C)C(=O)OCC(C)(C)C(OC(=O)C(C)C)C(C)C` (stereo not drawn), the Potency result in assay [1], in assay [2], in [3], in assay [4], in assay [5] and in assay [6] was “inactive” each time. The Potency entry in assay [7], in [16], in assay [17], in assay [8], in [9] and in assay [10] was “inactive” each time. In addition, the Potency result in assay [12], in [18], in [13], in [14] and in assay [15] was “inactive” throughout. Also, in assay [11], the outcome was inactive. Moreover, the activity change, positive = activation in assay [19] (at 92.4 µM (top of the series)) was 5% and 0.884%.

`Nn1cnnc1`: the Potency entry in assay [1], in assay [2], in assay [3], in [4], in assay [5] and in [6] was “inactive” throughout. The Potency entry in [7], in assay [8], in assay [9], in assay [10], in assay [12] and in assay [13] was “inactive” throughout. The Potency result in assay [14] and in assay [15] was “inactive” throughout. Besides, the compound was called inactive in assay [11].

Consider `c1ccc(N=Nc2ccccc2)cc1`, for which the Potency entry in assay [1], in assay [3], in [4], in assay [5], in assay [6] and in assay [7] was “inactive” throughout. Moreover, the Potency result in assay [16], in assay [17], in assay [8], in assay [9], in [10] and in assay [12] was “inactive” in each case. The Potency entry in assay [18], in [13], in assay [14] and in assay [15] was “inactive” throughout. Further, the Potency in assay [2] is 18.2 µM (active) and 22.4 µM (active). Besides, in [11], the result was inactive. In addition, in assay [19] (at 92.4 µM (top of the series)), the activity change, positive = activation is 2.72% and 1.53%.

On to `Cc1ccccc1[N+](=O)[O-]`, for which the Potency result in [1], in [2], in [3], in [4], in assay [5] and in assay [6] was “inactive” in each case. For the same compound, the Potency result in assay [7], in [8], in assay [9], in assay [10], in [12] and in [13] was “inactive” throughout. Besides, the Potency result in assay [14] and in assay [15] was “inactive” throughout. Besides, the result in [11] was inactive.

Take `C=C(C)[C@H]1Cc2c(ccc3c2O[C@@H]2COc4cc(OC)c(OC)cc4[C@@H]2C3=O)O1`: the outcome in [20] and in [11] was inactive. Moreover, the Potency in assay [1] is 8.75 µM (active) and 8.63 µM (active) and 376 nM (active); in assay [3] it was 875 nM (active) and 1.54 µM (active) and 668 nM (active); in assay [4] it was 1.96 µM (active) and 770 nM (active) and 531 nM (active); in assay [5], 3.48 µM (active) and 19.3 µM (active) and 3.35 µM (active); in [16], 34.8 nM (active) and 4.9 nM (active); in [8] it was 24.7 µM (active) and 17.2 µM (active) and 26.6 µM (active). Moreover, the Potency is 0.091 µM (active) in [12]; 39.1 nM (active) and 9.7 nM (active) and 10.6 nM (active) in assay [18]; 27.9 µM (active) and 27.5 µM (active) in assay [13]; 55.7 nM (active) and 11 nM (active) and 47.7 nM (active) in assay [14]. Moreover, the Potency entry in assay [2], in [6], in [7], in assay [17], in assay [9] and in assay [15] was “inactive” throughout. In addition, the activity change, positive = activation in assay [19] (at 42.5 µM (top of the series)) is -51.1%; in [19] (at 92.4 µM (top of the series)), -64.6% and -64.1%.
